# Bioassay records from PubChem BioAssay.
# Cav3 T inh – human Cav3.2 channel inhibition, primary screen. O95180. Cav3.2-expressing cells, Fluo-4 calcium fluorescence FDSS; active compounds read low. B-score at 10 µM. hit rate 4% among 100,000. AID 449739;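 active means single-dose well whose peak fluorescence ratio is a statistical outlier from its plate by either plate-standardised score or position-corrected B-score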
# Target sequence (O95180 whole entry, looked up): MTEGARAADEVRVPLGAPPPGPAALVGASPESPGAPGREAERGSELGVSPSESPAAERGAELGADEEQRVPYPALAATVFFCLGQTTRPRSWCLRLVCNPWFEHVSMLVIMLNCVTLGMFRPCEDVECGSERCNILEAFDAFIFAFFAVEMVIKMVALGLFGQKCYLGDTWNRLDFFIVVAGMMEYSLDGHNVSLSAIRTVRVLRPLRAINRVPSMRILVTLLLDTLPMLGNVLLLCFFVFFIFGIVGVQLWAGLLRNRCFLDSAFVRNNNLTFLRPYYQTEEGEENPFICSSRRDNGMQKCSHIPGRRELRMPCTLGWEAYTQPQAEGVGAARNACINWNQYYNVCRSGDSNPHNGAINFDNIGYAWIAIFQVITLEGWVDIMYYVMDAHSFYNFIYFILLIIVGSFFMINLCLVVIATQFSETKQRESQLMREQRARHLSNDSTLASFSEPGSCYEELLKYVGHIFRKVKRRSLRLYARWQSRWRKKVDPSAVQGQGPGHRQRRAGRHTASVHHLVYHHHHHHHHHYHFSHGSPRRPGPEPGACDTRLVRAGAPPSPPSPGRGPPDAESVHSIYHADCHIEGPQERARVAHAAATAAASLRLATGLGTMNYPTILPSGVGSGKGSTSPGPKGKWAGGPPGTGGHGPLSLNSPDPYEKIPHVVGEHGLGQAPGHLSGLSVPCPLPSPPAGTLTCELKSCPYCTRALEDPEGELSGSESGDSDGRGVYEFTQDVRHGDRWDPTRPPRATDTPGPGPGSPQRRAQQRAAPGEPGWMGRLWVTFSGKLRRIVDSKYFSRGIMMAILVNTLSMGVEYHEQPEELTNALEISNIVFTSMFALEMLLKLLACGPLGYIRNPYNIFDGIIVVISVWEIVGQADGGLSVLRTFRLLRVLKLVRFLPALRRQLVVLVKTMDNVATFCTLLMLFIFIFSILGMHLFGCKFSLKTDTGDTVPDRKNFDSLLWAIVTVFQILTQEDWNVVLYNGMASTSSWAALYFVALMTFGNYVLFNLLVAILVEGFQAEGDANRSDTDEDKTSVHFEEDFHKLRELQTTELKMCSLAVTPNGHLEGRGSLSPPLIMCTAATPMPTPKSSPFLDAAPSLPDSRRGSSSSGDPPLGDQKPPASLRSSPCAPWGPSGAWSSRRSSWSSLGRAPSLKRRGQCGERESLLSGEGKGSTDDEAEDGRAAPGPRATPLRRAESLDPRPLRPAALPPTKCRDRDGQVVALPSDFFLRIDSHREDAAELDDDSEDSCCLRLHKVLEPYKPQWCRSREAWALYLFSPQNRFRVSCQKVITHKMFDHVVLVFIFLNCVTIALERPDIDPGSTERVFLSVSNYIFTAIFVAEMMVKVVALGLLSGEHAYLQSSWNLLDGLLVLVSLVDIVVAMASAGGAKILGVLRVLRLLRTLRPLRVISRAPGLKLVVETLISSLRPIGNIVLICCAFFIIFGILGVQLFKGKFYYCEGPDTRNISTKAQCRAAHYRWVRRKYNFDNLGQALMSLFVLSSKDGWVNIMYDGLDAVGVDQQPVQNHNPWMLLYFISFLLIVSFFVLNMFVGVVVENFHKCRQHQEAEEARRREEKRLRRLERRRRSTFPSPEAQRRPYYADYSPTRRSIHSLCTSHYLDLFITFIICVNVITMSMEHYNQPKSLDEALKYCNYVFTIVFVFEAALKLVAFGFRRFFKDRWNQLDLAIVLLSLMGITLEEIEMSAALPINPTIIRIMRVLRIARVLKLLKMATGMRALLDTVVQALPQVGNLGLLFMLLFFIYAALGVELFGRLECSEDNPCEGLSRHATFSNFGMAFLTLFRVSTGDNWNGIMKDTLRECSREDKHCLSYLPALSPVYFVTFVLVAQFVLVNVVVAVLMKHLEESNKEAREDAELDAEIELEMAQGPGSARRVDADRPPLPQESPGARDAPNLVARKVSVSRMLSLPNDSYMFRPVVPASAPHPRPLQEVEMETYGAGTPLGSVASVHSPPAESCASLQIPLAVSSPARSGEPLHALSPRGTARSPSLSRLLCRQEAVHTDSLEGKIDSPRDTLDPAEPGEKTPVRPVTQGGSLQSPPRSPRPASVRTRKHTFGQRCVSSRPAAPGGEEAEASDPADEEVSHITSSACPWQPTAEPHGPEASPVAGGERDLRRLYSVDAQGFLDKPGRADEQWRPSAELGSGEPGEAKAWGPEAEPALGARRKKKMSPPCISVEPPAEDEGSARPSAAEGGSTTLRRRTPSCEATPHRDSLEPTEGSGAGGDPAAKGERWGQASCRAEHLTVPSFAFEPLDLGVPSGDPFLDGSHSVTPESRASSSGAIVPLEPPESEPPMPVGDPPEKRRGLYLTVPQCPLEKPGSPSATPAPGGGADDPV
# CYP2C9 inhib – inhibitors of human CYP2C9. P11712. CYP2C9 Supersomes, luciferin-H conversion, luminescence. inhibition, % at 5 µM. hit rate 20% among 96,000;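 active means blocking of liver enzyme CYP2C9 beyond about 50% at 5 µM, limit read from the data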
# Pyk2 oligo antag – antagonists of human Pyk2 oligomerization | Q293 cells, Pyk2 FERM NanoBiT luminescence; active compounds read low | z-score (the deposit names both 25 µM and 10 µM) | hit rate 0.83% among 99,000 | AID 1347419;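 active means Z-score of -3 or lower, scaled per plate to the spread of control and sample wells; inactive means z-score above -3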;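 further: negative z-score means lost luminescence so less FERM oligomerization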
# CYP2C19 act – cytochrome P450 2C19 (human) activation. P33261. recombinant CYP2C19, luciferin-H EGE luminescence; active compounds read high; 0 = fully inhibited enzyme, 1 = untreated enzyme. activation factor at 5 µM. 96,000 tested, under 10 active. AID 1025;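 active means activation factor of at least 2 at 5 µM in the primary screen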;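 further: 0 = wells with 2.5 mM tranylcypromine and 1 = vehicle-only wells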
# CYP2C9 act – activators of human CYP2C9. activation factor at 5 µM. recombinant CYP2C9, luciferin-H conversion, luminescence; active compounds read high; factor 1 = untreated enzyme, 0 = blocked. P11712. hit rate 1.4% among 96,000. AID 1024;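 active means activation factor of 2 or more for CYP2C9 at a 5 µM dose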;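 further: 0 = sulfaphenazole-blocked wells and 1 = vehicle-only wells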
# CYP2C19 inhib – blocks human cytochrome P450 2C19. P33261. CYP2C19 Supersomes, luciferin-H EGE luminescence, 30 min. inhibition, % at 5 µM. hit rate 21% among 96,000. AID 778;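 active means CYP2C19 inhibition above a set limit at 5 µM in the primary screen, cut at about 50% in these data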;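 further: plate controls were negative control wells for no effect and 2.5 mM tranylcypromine positive control for full effect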
# * hit, by the source's call; . = no result shown. Shown are actives, neighbours in structure and some others; about 27% of the full set was active somewhere.
SMILES,Cav3 T inh,CYP2C9 inhib,Pyk2 oligo antag,CYP2C19 act,CYP2C9 act,CYP2C19 inhib
Nc1nnc(Cc2ccccc2)s1,0.65,-22,0.59,1.1,1.2,-6
COCCNc1nc2ccccc2nc1NS(=O)(=O)c1ccc(C)cc1C,-1,98*,-0.42,0.8,0,24
CNc1nc(C)c(C(=O)OCc2ccccc2)s1,-0.0045,54*,-1.4,0.2,0.5,85*
O=C1CCC(/C=C/c2ccccc2)=NN1Cc1ccc(Cl)c(Cl)c1,0.028,73*,1.4,0.6,0.3,44
CC(C)C1Cc2c(C#N)c(N)sc(=S)c2CO1 (centres undefined),-2.6,84*,0.09,0.5,0.2,51*
Cc1onc(-c2c(Cl)cccc2Cl)c1C(=O)N/N=C(\N)COc1ccc(Cl)cc1,-5*,86*,0.96,1,0.1,-2
CCCOc1ccc(N2C(=O)CC(SC(=NCC)Nc3cccc(F)c3)C2=O)cc1 (centres undefined),0.3,.,1,.,.,.
COc1ccc(N(CC(=O)NC2CCCCCC2)S(=O)(=O)c2c(C)nn(C)c2C)cc1,-0.43,50*,-1.1,0.7,0.5,33
CCOC(=O)C1CCN(C(=O)CSC2=NCCS2)CC1,-1.2,9,1,0.4,0.9,59*
Cc1cc(C(=O)CSc2nn(-c3ccccc3)c(=S)s2)c(C)n1Cc1ccco1,.,28,-0.34,0.6,0.7,36
COc1ccc(-c2noc(COc3ccccc3OC)n2)cc1OC,-2.1,-73,.,0.2,1.7,78*
Cc1ccccc1NC(=O)CSc1nc(COc2ccccc2)nc2ccccc12,-1.3,95*,-1.1,0.2,0.1,76*
COC(=O)c1[nH]nc2c1C(=O)N(Cc1ccccc1)C2=O,0.73,17,0.93,1,0.8,4
CN(C)S(=O)(=O)c1cccn1-c1ncc(C(F)(F)F)cc1Cl,0.48,45,1.4,0.6,0.6,39
Cc1cc(C)c2cc(C(O)c3nnnn3Cc3ccccc3)c(=O)[nH]c2c1 (centres undefined),-1,0,1.8,1,1,3
c1ccc(OCc2nn3c(-c4cccnc4)nnc3s2)cc1,1.1,16,0.41,0.7,0.8,32
CC1CCN(C(=S)NCCc2ccccc2)CC1,0.17,39,-0.18,0.3,0.6,73*
COc1ccc(NC(=O)CSc2nnc(-c3cccs3)n2C)cc1OC,0.084,-5,0.06,1.1,1.1,-9
O=c1cc(/C=C/c2ccccc2)oc2ccccc12,-1.2,79*,0.95,0.4,0.2,62*
CC1=CCC[C@@H]2[C@@](C)(CC/C(C)=C/C(=O)O)[C@H](C)CC[C@@]12C,-1.7,.,.,.,.,.
COCCn1c(CN(C)Cc2ccccc2)nc2c1c(=O)n(C)c(=O)n2C,1,47,.,0.9,0.5,11
COC(=O)c1cc(Br)c(=O)n(-c2ccc(C(C)=O)cc2)c1,.,25,.,0.7,0.8,34
Cc1ccc(NC(=O)C2=C(O)c3ccccc3N(C)S2(=O)=O)cc1,-0.86,73*,0.29,1.1,0.3,-10
CCCC(C(=O)NCc1ccco1)N(C(=O)CNS(=O)(=O)c1ccccc1)c1ccccc1OC (centres undefined),-5.4*,12,-0.2,0.6,0.9,40
CO/C([O-])=N/c1c[n+](-c2ccc(Cl)cc2)no1,0.34,10,0.14,0.8,0.9,18
SMILES,Cav3 T inh,CYP2C9 inhib,Pyk2 oligo antag,CYP2C19 act,CYP2C9 act,CYP2C19 inhib
COCCN1C(=O)N[C@@H](CCc2ccccc2)[C@H](C(=O)OC)[C@H]1C,1.1,.,.,.,.,.
CCn1ncc(C2=NOC(C(=O)NCc3ccccc3)C2)c1C (centres undefined),0.47,23,1.2,0.4,0.8,57*
Cc1cc(NC(=O)NC2CCCN2S(=O)(=O)c2ccc(Cl)cc2)no1 (centres undefined),0.27,60*,-0.32,0.2,0.4,80*
CC1C/C(=N\NC(=S)NC(C)C)CC(C)(C)C1 (centres undefined),-0.5,51*,0.03,0.1,0.5,88*
COc1ccc(C(=O)C/C(=C\C(=O)c2ccc(C)cc2)c2ccccc2)cc1,-4.2*,74*,-0.31,0.5,0.3,48
CCN1N=C(c2cc(Cl)sc2Cl)CSC1=O,-2.8,.,-0.31,.,.,.
